Source: the supplement of paper PMC10849652
Targets with a hit are over-represented here; the source holds about 7,900 in all. About 0.6% of all pairs of compound and target were hits.

Tests used:
Assay in all cases: log2 fold change, soluble protein after heating vs DMSO (PISA); higher = thermal stabilisation; K562 cells, 10 uM, 30 min; active = over 0.2 and 3.5 SD of the protein, either way, in both replicates (recomputed)
bafetinib = compound: Cc1ccc(NC(=O)c2ccc(CN3CC[C@H](N(C)C)C3)c(C(F)(F)F)c2)cc1Nc1nccc(-c2cncnc2)n1 [bafetinib]
How it was run: (§1)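 K562 cells at 2×10^6 cells/mL were treated with 10 μM compound for 30 min. Aliquots were heated for 3 min across 48°C-58°C, pooled, and extracted in PBS with 0.5% NP-40 at 4°C; soluble protein was the supernatant after 21,000xg for 90 min. Soluble protein was quantified by TMTpro 16plex LC-MS/MS with channel sums equalised, and reported as log2 fold change in thermal stability against DMSO controls, with values from duplicates.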

[1] = compound: Cc1cccc(CC(=O)N2CCc3c2ccc(-c2cn(C)c4ncnc(N)c24)c3F)n1
How it was run: as §1

nilotinib = compound: Cc1cn(-c2cc(NC(=O)c3ccc(C)c(Nc4nccc(-c5cccnc5)n4)c3)cc(C(F)(F)F)c2)cn1 [nilotinib]
How it was run: as §1

[2] = compound: Cc1nc(Nc2n[nH]c3c2CN(C(=O)N[C@H](CN(C)C)c2ccccc2)C3(C)C)c2sccc2n1
How it was run: as §1

dasatinib = compound: Cc1nc(Nc2ncc(C(=O)Nc3c(C)cccc3Cl)s2)cc(N2CCN(CCO)CC2)n1 [dasatinib]
How it was run: as §1

[3] = compound: Cc1ncc(-c2ccnc(Nc3ccc(S(C)(=O)=O)cc3)n2)n1C(C)C
How it was run: as §1

[4] = compound: Cn1cc(-c2ccc3c(c2)CCN3C(=O)Cc2cccc(C(F)(F)F)c2)c2c(N)ncnc21
How it was run: as §1

[5] = compound: Cn1cc(-c2ccc3nnc(C(F)(F)c4ccc5ncccc5c4)n3n2)cn1
How it was run: as §1

tipifarnib = compound: Cn1cncc1[C@@](N)(c1ccc(Cl)cc1)c1ccc2c(c1)c(-c1cccc(Cl)c1)cc(=O)n2C [tipifarnib]
How it was run: as §1

mubritinib = compound: FC(F)(F)c1ccc(/C=C/c2nc(COc3ccc(CCCCn4ccnn4)cc3)co2)cc1 [mubritinib]
How it was run: as §1

Measured: log2 fold change

HNRNPK isoform 2 (UniProt P61978)
inactive: bafetinib -0.03 | [1] 0.007 | nilotinib -0.084 | [2] -0.206 | dasatinib -0.072 | [3] -0.136 | [4] 0.031 | [5] 0.017 | tipifarnib 0.007 | mubritinib -0.024

FIS1 (UniProt Q9Y3D6)
inactive: bafetinib -0.087 | [1] -0.034 | nilotinib 0.041 | [2] -0.002 | dasatinib -0.044 | [3] 0.007 | [4] 0.111 | [5] 0.07 | tipifarnib -0.024 | mubritinib 0.053

FBXO42 (UniProt Q6P3S6)
Chain of UniProt Q6P3S6 (Q6P3S6 whole entry, looked up): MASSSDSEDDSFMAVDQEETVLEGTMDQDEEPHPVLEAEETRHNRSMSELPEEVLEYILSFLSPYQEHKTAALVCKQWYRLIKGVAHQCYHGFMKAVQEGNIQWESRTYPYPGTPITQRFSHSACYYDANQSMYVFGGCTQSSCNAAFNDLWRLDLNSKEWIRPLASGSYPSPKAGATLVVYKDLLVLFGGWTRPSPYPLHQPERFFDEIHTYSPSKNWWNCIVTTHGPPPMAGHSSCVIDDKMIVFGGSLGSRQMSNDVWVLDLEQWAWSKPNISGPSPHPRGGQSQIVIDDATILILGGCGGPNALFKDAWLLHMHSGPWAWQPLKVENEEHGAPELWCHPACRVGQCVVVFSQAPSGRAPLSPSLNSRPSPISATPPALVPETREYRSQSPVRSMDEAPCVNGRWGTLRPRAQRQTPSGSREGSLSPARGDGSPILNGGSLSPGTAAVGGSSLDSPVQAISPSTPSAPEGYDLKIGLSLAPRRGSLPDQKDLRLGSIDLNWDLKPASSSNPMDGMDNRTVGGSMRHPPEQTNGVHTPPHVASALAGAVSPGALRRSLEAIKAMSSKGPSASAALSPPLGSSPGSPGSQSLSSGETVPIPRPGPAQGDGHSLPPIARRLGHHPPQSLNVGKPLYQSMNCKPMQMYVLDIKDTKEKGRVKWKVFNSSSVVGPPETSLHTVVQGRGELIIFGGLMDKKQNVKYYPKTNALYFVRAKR
inactive: bafetinib -0.014 | [1] -0.006 | nilotinib -0.006 | [2] 0.028 | dasatinib -0.036 | [3] -0.026 | [4] 0.137 | [5] -0.007 | tipifarnib 0.006 | mubritinib 0.059

GDI1 (UniProt P31150)
Chain of UniProt P31150 (P31150 whole entry, looked up): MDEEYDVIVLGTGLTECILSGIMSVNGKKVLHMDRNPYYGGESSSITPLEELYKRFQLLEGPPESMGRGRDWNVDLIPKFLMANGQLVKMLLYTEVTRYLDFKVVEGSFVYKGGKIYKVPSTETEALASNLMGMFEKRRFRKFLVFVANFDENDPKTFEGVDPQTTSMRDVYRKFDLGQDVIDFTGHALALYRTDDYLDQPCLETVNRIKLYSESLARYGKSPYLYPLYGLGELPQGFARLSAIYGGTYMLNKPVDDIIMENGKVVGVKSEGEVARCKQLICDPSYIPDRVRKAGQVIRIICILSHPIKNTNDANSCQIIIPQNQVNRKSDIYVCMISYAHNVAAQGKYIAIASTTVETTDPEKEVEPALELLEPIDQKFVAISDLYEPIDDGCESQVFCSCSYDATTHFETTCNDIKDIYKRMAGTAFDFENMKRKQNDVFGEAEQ
inactive: bafetinib 0.002 | [1] 0.024 | nilotinib 0.001 | [2] 0.017 | dasatinib -0.053 | [3] -0.024 | [4] 0.035 | [5] 0.01 | tipifarnib -0.06 | mubritinib 0.062

HNRNPC isoform 2 (UniProt P07910)
inactive: bafetinib 0.159 | [1] -0.228 | nilotinib 0.054 | [2] -0.099 | dasatinib 0.425 | [3] -0.286 | [4] -0.431 | [5] -0.173 | tipifarnib 0.596 | mubritinib -0.268

GCC2 (UniProt Q8IWJ2)
inactive: bafetinib 0.033 | [1] -0.045 | nilotinib -0.14 | [2] -0.071 | dasatinib -0.011 | [3] 0.119 | [4] -0.032 | [5] 0.02 | tipifarnib 0.051 | mubritinib -0.088

FOXK1 (UniProt P85037)
Chain of UniProt P85037 (P85037 whole entry, looked up): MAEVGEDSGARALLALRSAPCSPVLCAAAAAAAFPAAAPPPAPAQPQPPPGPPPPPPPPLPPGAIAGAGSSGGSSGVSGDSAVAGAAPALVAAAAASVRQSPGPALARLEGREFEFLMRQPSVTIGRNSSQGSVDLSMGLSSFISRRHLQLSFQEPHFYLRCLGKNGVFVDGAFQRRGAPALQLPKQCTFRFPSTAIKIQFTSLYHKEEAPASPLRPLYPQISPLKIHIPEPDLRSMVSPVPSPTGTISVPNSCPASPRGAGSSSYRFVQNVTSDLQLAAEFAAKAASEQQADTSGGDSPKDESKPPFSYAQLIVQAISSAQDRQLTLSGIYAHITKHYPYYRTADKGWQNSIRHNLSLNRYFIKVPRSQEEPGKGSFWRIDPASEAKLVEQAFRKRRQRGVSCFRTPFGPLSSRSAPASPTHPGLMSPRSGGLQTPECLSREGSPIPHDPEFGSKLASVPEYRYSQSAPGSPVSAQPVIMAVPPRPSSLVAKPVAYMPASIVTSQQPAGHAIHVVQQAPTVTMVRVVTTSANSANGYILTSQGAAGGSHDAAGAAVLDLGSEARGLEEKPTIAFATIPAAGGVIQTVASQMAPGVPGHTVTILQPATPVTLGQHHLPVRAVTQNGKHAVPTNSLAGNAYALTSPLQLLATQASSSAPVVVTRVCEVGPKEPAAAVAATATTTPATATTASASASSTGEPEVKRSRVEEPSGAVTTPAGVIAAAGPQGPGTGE
active: [3] -1.19
inactive: bafetinib 0.03 | [1] 0.052 | nilotinib 0.487 | [2] -0.816 | dasatinib 0.128 | [4] 0.312 | [5] 0.184 | tipifarnib 0.008 | mubritinib 0.03

GSR (UniProt P00390)
inactive: bafetinib -0.031 | [1] 0 | nilotinib -0.025 | [2] 0.02 | dasatinib 0.02 | [3] 0 | [4] 0.002 | [5] 0.022 | tipifarnib -0.058 | mubritinib 0.024

GEMIN2 (UniProt O14893)
Chain of UniProt O14893 (O14893 whole entry, looked up): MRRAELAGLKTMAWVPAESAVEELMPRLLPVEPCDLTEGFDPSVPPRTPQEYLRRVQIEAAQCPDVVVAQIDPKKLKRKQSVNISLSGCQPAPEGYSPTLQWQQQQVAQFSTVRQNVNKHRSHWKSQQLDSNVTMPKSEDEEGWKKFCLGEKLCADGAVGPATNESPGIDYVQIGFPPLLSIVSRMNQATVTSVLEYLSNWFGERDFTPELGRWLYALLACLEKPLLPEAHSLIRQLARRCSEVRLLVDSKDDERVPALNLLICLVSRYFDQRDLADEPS
inactive: bafetinib -0.154 | [1] -0.124 | nilotinib -0.045 | [2] 0 | dasatinib 0.049 | [3] -0.027 | [4] -0.039 | [5] -0.095 | tipifarnib 0.08 | mubritinib -0.048

GID4 (UniProt Q8IVV7)
inactive: bafetinib -0.059 | [1] -0.058 | nilotinib -0.051 | [2] 0.003 | dasatinib -0.086 | [3] 0.038 | [4] -0.042 | [5] -0.032 | tipifarnib 0.116 | mubritinib -0.029

IFT74 (UniProt Q96LB3)
Chain of UniProt Q96LB3 (Q96LB3 whole entry, looked up): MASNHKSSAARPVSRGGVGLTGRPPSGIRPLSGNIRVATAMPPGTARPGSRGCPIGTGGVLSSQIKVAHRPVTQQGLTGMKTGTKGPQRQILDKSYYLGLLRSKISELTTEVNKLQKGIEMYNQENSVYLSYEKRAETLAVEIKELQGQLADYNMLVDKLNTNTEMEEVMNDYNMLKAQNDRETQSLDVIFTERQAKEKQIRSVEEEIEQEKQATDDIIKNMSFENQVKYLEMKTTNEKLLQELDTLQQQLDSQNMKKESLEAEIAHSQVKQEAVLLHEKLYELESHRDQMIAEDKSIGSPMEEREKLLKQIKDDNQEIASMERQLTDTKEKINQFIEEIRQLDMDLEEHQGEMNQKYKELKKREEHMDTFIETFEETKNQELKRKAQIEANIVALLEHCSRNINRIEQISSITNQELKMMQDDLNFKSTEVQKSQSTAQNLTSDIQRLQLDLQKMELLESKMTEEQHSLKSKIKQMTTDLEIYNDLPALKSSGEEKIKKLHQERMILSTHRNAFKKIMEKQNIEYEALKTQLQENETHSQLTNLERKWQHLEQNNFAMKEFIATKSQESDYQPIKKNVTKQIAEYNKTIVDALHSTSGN
inactive: bafetinib -0.095 | [1] 0.015 | nilotinib 0.166 | [2] 0.063 | dasatinib 0.057 | [3] 0.008 | [4] 0.015 | [5] -0.053 | tipifarnib -0.052 | mubritinib 0.186

GLS isoform 3 (UniProt O94925)
active: mubritinib -0.492
inactive: bafetinib 0.045 | [1] 0.028 | nilotinib -0.238 | [2] -0.162 | dasatinib -0.282 | [3] 0.046 | [4] -0.097 | [5] 0.114 | tipifarnib -0.208

GPAT4 (UniProt Q86UL3)
inactive: bafetinib -0.138 | [1] -0.028 | nilotinib -0.047 | [2] 0.049 | dasatinib -0.024 | [3] -0.009 | [4] 0.093 | [5] -0.018 | tipifarnib -0.069 | mubritinib -0.008

FUCA1 (UniProt P04066)
inactive: [1] -0.001 | nilotinib -0.011 | [2] -0.01 | dasatinib -0.009 | [3] -0.014 | [4] -0.054 | [5] 0.011 | tipifarnib -0.001 | mubritinib -0.008
active: bafetinib -1.16

HEXB (UniProt P07686)
Chain of UniProt P07686 (P07686 whole entry, looked up): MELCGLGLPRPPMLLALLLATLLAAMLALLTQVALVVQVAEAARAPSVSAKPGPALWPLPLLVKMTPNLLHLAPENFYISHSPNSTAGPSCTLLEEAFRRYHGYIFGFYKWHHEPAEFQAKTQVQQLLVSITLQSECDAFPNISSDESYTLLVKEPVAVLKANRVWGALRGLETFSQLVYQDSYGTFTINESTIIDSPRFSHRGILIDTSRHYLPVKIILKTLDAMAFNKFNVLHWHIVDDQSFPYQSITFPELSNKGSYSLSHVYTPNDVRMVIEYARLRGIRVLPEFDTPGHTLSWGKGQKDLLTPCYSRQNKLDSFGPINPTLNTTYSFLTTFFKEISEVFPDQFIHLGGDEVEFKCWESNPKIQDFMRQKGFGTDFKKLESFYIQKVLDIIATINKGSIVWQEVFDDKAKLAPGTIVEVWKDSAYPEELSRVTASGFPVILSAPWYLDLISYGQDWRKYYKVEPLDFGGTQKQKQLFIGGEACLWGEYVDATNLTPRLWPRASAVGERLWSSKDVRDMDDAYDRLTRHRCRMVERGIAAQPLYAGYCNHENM
active: bafetinib -0.468
inactive: [1] -0.04 | nilotinib 0.002 | [2] 0.032 | dasatinib 0.039 | [3] -0.024 | [4] 0.021 | [5] 0.01 | tipifarnib 0.026 | mubritinib 0.008

HK2 (UniProt P52789)
active: nilotinib -0.967
inactive: bafetinib -0.215 | [1] 0.029 | [2] -0.194 | dasatinib -0.106 | [3] -0.03 | [4] 0.022 | [5] 0.01 | tipifarnib -0.01 | mubritinib 0.046

IDH3A (UniProt P50213)
inactive: bafetinib -0.016 | [1] 0.021 | nilotinib -0.027 | [2] -0.006 | dasatinib -0.005 | [3] -0.024 | [4] 0.045 | [5] 0.021 | tipifarnib -0.001 | mubritinib 0.06

GNAS (UniProt Q5JWF2)
inactive: bafetinib 0.129 | [1] -0.001 | nilotinib 0.103 | [2] -0.02 | dasatinib 0.064 | [3] 0.005 | [4] 0.029 | [5] 0.031 | tipifarnib 0.005 | mubritinib -0.035

FKBP3 (UniProt Q00688)
inactive: bafetinib 0.014 | [1] -0.03 | nilotinib 0.028 | [2] 0.041 | dasatinib -0.003 | [3] 0.029 | [4] -0.006 | [5] 0.021 | tipifarnib -0.01 | mubritinib 0.017

GTF2H3 (UniProt Q13889)
Chain of UniProt Q13889 (Q13889 whole entry, looked up): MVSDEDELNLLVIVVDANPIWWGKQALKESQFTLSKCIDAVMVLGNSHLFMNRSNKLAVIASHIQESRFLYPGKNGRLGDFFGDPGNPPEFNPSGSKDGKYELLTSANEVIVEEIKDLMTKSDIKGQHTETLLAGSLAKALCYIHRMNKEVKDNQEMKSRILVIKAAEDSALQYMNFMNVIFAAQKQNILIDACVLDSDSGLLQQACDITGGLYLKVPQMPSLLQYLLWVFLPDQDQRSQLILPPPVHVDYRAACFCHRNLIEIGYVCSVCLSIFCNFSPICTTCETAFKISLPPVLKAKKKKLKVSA
inactive: bafetinib -0.009 | [1] 0.058 | nilotinib 0.041 | [2] 0 | dasatinib 0.024 | [3] -0.064 | [4] -0.113 | [5] -0.02 | tipifarnib -0.025 | mubritinib 0.023

HDAC7 isoform 5 (UniProt Q8WUI4)
Chain of UniProt Q8WUI4 (Q8WUI4 whole entry, looked up): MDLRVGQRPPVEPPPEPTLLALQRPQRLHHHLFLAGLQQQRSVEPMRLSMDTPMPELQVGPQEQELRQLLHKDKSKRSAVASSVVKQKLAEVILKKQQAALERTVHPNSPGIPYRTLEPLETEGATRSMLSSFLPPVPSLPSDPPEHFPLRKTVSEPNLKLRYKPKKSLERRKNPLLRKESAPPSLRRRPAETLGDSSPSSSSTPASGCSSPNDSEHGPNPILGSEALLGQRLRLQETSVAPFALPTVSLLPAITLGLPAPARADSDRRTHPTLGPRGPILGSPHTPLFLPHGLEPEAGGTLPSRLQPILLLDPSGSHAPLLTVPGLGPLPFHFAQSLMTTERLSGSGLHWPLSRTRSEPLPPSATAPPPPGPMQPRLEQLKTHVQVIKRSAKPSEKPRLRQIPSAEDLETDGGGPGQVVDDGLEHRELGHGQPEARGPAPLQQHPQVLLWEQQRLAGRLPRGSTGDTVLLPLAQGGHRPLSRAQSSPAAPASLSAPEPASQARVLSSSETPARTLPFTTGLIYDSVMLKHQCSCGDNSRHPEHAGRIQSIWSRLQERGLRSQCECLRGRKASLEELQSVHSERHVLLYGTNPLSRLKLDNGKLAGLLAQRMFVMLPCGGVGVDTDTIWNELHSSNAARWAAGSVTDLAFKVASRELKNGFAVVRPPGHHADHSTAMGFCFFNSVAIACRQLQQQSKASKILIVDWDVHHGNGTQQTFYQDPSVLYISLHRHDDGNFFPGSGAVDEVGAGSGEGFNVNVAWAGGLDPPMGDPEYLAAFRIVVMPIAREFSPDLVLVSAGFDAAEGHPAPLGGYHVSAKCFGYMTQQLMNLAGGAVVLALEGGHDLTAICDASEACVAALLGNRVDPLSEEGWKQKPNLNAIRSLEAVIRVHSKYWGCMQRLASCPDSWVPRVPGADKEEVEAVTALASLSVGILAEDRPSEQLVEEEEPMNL
inactive: bafetinib -0.023 | [1] 0.033 | nilotinib 0.024 | dasatinib -0.134 | [3] -0.161 | [4] 0.026 | [5] -0.021 | tipifarnib 0.093 | mubritinib -0.006
active: [2] -0.378

GUK1 isoform 2 (UniProt Q16774)
inactive: bafetinib 0.134 | [1] 0.053 | nilotinib 0.226 | [2] -0.056 | dasatinib -0.109 | [3] 0.054 | [4] 0.058 | [5] -0.007 | tipifarnib -0.15
active: mubritinib 0.397

GALNT1 (UniProt Q10472)
inactive: bafetinib -0.053 | [1] -0.065 | nilotinib -0.059 | [2] 0.014 | dasatinib 0.014 | [3] 0.142 | [4] 0.1 | [5] -0.093 | tipifarnib 0.019 | mubritinib 0.029

GNB2 (UniProt P62879)
inactive: bafetinib 0.12 | [1] -0.002 | nilotinib 0.077 | [2] -0.018 | dasatinib 0.057 | [3] -0.012 | [4] 0.028 | [5] -0.032 | tipifarnib 0.003 | mubritinib -0.028

HAUS4 (UniProt Q9H6D7)
inactive: bafetinib -0.069 | [1] 0.023 | nilotinib 0.08 | [2] 0.086 | dasatinib 0.178 | [3] 0.567 | [4] -0.045 | [5] -0.051 | tipifarnib -0.115 | mubritinib -0.547

GATA1 (UniProt P15976)
inactive: bafetinib -0.09 | [1] 0.007 | nilotinib 0.028 | [2] 0.033 | dasatinib 0.157 | [3] -0.008 | [4] -0.084 | [5] -0.017 | tipifarnib -0.015 | mubritinib -0.033

GLA (UniProt P06280)
Chain of UniProt P06280 (P06280 whole entry, looked up): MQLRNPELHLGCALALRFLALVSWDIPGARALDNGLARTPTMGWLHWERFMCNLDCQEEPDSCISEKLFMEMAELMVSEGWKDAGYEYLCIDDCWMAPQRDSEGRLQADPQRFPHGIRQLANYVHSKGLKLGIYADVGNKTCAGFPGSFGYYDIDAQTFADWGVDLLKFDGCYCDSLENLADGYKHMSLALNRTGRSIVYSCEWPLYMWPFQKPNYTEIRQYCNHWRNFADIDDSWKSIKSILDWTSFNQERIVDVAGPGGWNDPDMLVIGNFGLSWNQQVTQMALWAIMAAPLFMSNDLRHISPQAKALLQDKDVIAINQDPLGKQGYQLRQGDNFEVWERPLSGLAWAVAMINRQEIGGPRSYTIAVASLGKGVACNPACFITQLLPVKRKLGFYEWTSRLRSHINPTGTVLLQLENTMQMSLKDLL
active: bafetinib -0.529
inactive: [1] -0.051 | nilotinib 0.021 | [2] -0.007 | dasatinib -0.039 | [3] -0.04 | [4] 0.005 | [5] 0.03 | tipifarnib 0.064 | mubritinib 0.035

HEATR3 (UniProt Q7Z4Q2)
active: [1] 0.389
inactive: bafetinib 0.058 | nilotinib -0.045 | [2] -0.088 | dasatinib -0.073 | [3] -0.073 | [4] -0.008 | [5] 0.138 | tipifarnib -0.011 | mubritinib -0.079

GCLM (UniProt P48507)
inactive: bafetinib 0.016 | [1] 0.072 | nilotinib -0.101 | [2] -0.015 | dasatinib -0.095 | [3] 0.019 | [4] 0.042 | [5] -0.051 | tipifarnib -0.133 | mubritinib 0.023

GSTP1 (UniProt P09211)
inactive: bafetinib -0.061 | [1] -0.021 | nilotinib -0.018 | [2] -0.017 | dasatinib -0.014 | [3] 0.007 | [4] 0.032 | [5] 0.038 | tipifarnib -0.007 | mubritinib 0.038
